Source: PubChem BioAssay (NCATS)
Results filed as inconclusive are left out. Active and inactive are the calls of the source. Calls come from the whole dose curve; as a rule, active = well fitted cell-killing curve with a large enough effect; inconclusive = small, poorly fitted or top-dose-only effect, or effect the other way; inactive = no such curve, though single readings can be large or run the other way.

experiment: Quantitative High-Throughput drug screen in 47 multiple myeloma cell lines against the NCATS MIPE library collection: MM1R_ATCC cell viability assay (AID 1918981); conditions: MM1R multiple myeloma cells, CellTiter-Glo viability, 48 h; series mostly up to 45.8 µM; note: nearly all actives have a fitted effect of over 35% in size
Text: PI: Beverly A. Mock Ph.D.
Laboratory of Cancer Biology and Genetics,
Center for Cancer Research, National Cancer Institute,
National Institute of Health, Bethesda, Maryland
Drug resistance and disease progression are common in multiple myeloma (MM) patients, underscoring the need for new therapeutic combinations. […] We hypothesized that effective combinations would reduce MYC expression and enhance p16 activity. […] These preclinical data identify potentially useful drug combinations for evaluation in drug-resistant MM and reveal potential mechanisms of combined drug sensitivity.
Described herein is the primary MIPE qHTS used to cherrypick compounds. Validated compounds were then further tested for potential synergistic activiy.
[1] Peat TJ, Gaikwad SM, Dubois W, Gyabaah-Kessie N, Zhang S, Gorjifard S, Phyo Z, Andres M, Hughitt VK, Simpson RM, Miller MA, Girvin AT, Taylor A, Williams D, D'Antonio N, Zhang Y, Rajagopalan A, Flietner E, Wilson K, Zhang X, Shinn P, Klumpp-Thomas C, McKnight C, Itkin Z, Chen L, Kazandijian D, Zhang J, Michalowski AM, Simmons JK, Keats J, Thomas CJ, Mock BA. Drug combinations identified by high-throughput screening promote cell cycle transition and upregulate Smad pathways in myeloma. Cancer Lett. 2023 Aug 1;568:216284. doi: 10.1016/j.canlet.2023.216284. Epub 2023 Jun 24. PMID: 37356470; PMCID: PMC10408729.
SEQUENCE No. (e.g., 1, 2, 3, etc.); […] (e.g., Cells, Incubation, Reagent, etc.); VALUE and DESCRIPTION.
1; Cells; 5 uL; white, solid bottom 1536-well Greiner assay plate.
2; Compounds; 23 nL; Kalypsis pin tool (Wako USA) equipped with a 1536-well pin head to transfer to the assay plates.
3; Incubation; 48 hours; 37C incubation.
4; Reagent;5uL; CellTiter Glo (Promega).
5; Detector; 425V; Luminescence; Viewlux PerkinElmer.
NOTES (numbers refer to Sequence numbers above)
1. The cell-based screening methods employed in this study were like those previously published. Briefly, the corresponding myeloma cell lines were screened in 1,536-well plates with 500 cells, 5-uL per well for inhibition of cell viability (assessed by measuring ATP levels with CellTiterGlo).
2. NCATS MIPE 4.0 library of approved and investigational drugs were added using the Kalypsis pin tool. Wells treated with DMSO only for 100% viability and media only for 0% viability were used as controls.
3. The assay plates were covered and incubated for 48 hours in a 37C, 5% CO2 incubator with controlled humidity.
4. After 48 hours, CellTilter-GloTM luminescent substrate mix (Promega) reagent was added to the assay plate and plates we incubated for 5 min at room temperature.
5. Signal was measured as median relative luminescence units on a ViewLux (PerkinElmer) multiplate reader.
[1] Heske CM, Davis MI, Baumgart JT, Wilson K, Gormally MV, Chen L, Zhang X, Ceribelli M, Duveau DY, Guha R, Ferrer M, Arnaldez FI, Ji J, Tran HL, Zhang Y, Mendoza A, Helman LJ, Thomas CJ. Matrix Screen Identifies Synergistic Combination of PARP Inhibitors and Nicotinamide Phosphoribosyltransferase (NAMPT) Inhibitors in Ewing Sarcoma. Clin Cancer Res. 2017 Dec 1;23(23):7301-7311. doi: 10.1158/1078-0432.CCR-17-1121. Epub 2017 Sep 12. PMID: 28899971; PMCID: PMC6636827.
Potency is the fitted concentration of half-maximal effect.

Row | SMILES | Potency
1 | CC(C=CC1=C(C)CCCC1(C)C)=CC=CC(C)=CC(=O)O | 14.8 µM (active)
2 | CCOc1cc(C(=O)Nc2ccc(Cl)c(-c3nc4ccccc4[nH]3)c2)cc(OCC)c1OCC | 13.2 µM (active)
3 | Cc1oncc1C(=O)Nc1ccc(C(F)(F)F)cc1 | inactive
4 | CCN(CC)CCCC(C)Nc1ccnc2cc(Cl)ccc12 (stereo not given) | inactive
5 | COCCNCCCn1c(C(=O)CF)c(-c2ccc(C)cc2)c2c(N)ncnc21 | 2.64 µM (active)
6 | NC(=O)c1ccc(I)c([N+](=O)[O-])c1 | 23.5 µM (active)
7 | CS(=O)(=O)c1cccc(CNc2nc(Nc3ccc4c(c3)CCC(=O)N4)ncc2C(F)(F)F)c1 | 20.9 µM (active)
8 | Cc1c(CCOc2ccc(C(=O)O)cc2)c2cc(Cl)ccc2n1C(c1ccccc1)c1ccccc1 | 11.8 µM (active)
9 | O=C(O)COCCN1CCN(C(c2ccccc2)c2ccc(Cl)cc2)CC1 (stereo not given) | inactive
10 | COc1ccc(CCN2CCN(CCCc3ccccc3)CC2)cc1OC | inactive
11 | CN(C)C(=O)c1ccc(S(=O)(=O)c2ccc(NC(=O)[C@@](C)(O)C(F)(F)F)c(Cl)c2)cc1 | 14.8 µM (active)
12 | CC(C[N+](C)(C)C)OC(N)=O (stereo not given) | inactive
13 | O=c1[nH]cnc2[nH]ncc12 | inactive
14 | O=c1ncn2nc(Sc3ccc(F)cc3F)ccc2c1-c1c(Cl)cccc1Cl | 16.6 µM (active)
15 | CCCCCCCc1ccc(CCc2cccc(O)c2C(=O)O)cc1 | 8.33 µM (active)
16 | CN(C)c1ccc(Nc2nc(N)n(C(=O)c3c(F)cccc3F)n2)cc1 | 18.7 µM (active)
17 | CCCCNc1cc(C(=O)O)cc(S(N)(=O)=O)c1Oc1ccccc1 | inactive
18 | COc1ccc(-c2c(-c3ccc(O)cc3O)n[nH]c2C)cc1 | 38.2 µM (active)
19 | CCCn1c(=O)c2[nH]c(C34CC5CC3C[C@@H](C5)C4)nc2n(CCC)c1=O | 11.8 µM (active)
20 | OCCC#Cc1nc(-c2ccc(F)cc2)c(-c2ccncc2)n1CCCc1ccccc1 | inactive

Row | SMILES | Potency
21 | C[C@]1(c2nc3c(C(N)=O)cccc3[nH]2)CCCN1 | inactive
22 | CN1CCN(CCCN2c3ccccc3Sc3ccc(C(F)(F)F)cc32)CC1 | inactive
23 | NC(=O)c1ccc(-c2nc(-c3ccc4c(c3)OCCO4)c(-c3ccccn3)[nH]2)cc1 | inactive
24 | COc1ccccc1[C@H](c1cccc2ccccc12)[C@@](C)(C#N)C(=O)N1CCC(c2cccc(C(F)(F)F)c2)CC1 | 4.69 µM (active)
25 | Cc1ccc(NC(=O)c2cccc(C(C)(C)C#N)c2)cc1Nc1ccc2ncn(C)c(=O)c2c1 | 6.62 µM (active)
26 | COc1nc(-c2ccc3c(c2)OCO3)n(-c2ccc(NC(=O)CSc3ccccc3)cc2)n1 | inactive
27 | CCc1cncnc1N1CCN(Cc2nc3ccc(C(F)(F)F)cc3[nH]2)CC1 | 18.7 µM (active)
28 | Cc1cc(Nc2nc(N[C@@H](C)c3ncc(F)cn3)ncc2Cl)n[nH]1 | 26.4 µM (active)
29 | CC[C@@H](C)[C@H](NC(=O)[C@H](CC1CCCCC1)NC(=O)c1ccno1)C(=O)N1CCC2(CCc3ccccc32)CC1 | 13.2 µM (active)
30 | C[C@]12CC[C@H](O)CC1=CC[C@@H]1[C@H]2CC[C@]2(C)C(c3cccnc3)=CC[C@H]12 | inactive
31 | CO[C@@H]1[C@H](N(C)C(=O)c2ccccc2)C[C@H]2O[C@]1(C)n1c3ccccc3c3c4c(c5c6ccccc6n2c5c31)C(=O)NC4 | 2.09 µM (active)
32 | COc1ccc(-c2oc3cc(OC)ccc3c2C(=O)c2ccc(C#N)cc2)cc1 | inactive
33 | CCOc1cc(C=C2C(=O)N(c3ccccc3)N=C2C)cc(Cl)c1OCC(=O)OC | 23.5 µM (active)
34 | O=C(Nc1ccc(F)c(C(F)(F)F)c1)Nc1nnc(-c2ccncc2)s1 | 11.8 µM (active)
35 | Cc1ccccc1C(OCCN(C)C)c1ccccc1 (stereo not given) | inactive
36 | CS(=O)(=O)Oc1ccc2c(NC(N)=O)c(C(=O)c3ccc(Cl)cc3Cl)oc2c1 | inactive
37 | COc1c(Cl)cc2c([nH]c3cnccc32)c1NC(=O)c1cccnc1C | 14.8 µM (active)
38 | Nc1ccc(S(=O)(=O)Nc2ccnn2-c2ccccc2)cc1 | inactive
39 | Cc1cc([C@@H](C)Nc2ccccc2C(=O)O)c2nc(N3CCOCC3)cc(=O)n2c1 | 27 µM (active)
40 | CCC(=O)N[C@H]1CC[C@H](C(=O)N(C)c2ccc(-c3nc4ccccc4o3)cc2)C1 | 3.72 µM (active)
